In PubChem BioAssay (Tox21):
Inconclusive results are not listed. Active and inactive are the calls of the source. Unless noted, calls come from the whole dose curve; as a rule, active = well fitted curve in the direction sought with a large enough effect in the repeat runs; inconclusive = weak or mixed curves; inactive = no such curve, though single readings can be large; an effect the other way counts as inactive or inconclusive.

What was measured:
[1] = qHTS assay to identify small molecule agonists of the androgen receptor (AR) signaling pathway in the presence of an antagonist - cell viability counter screen (AID 1259379);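 note: MDA-kb2 human breast cancer cells carrying an MMTV luciferase reporter; series mostly up to about 92 µM; nearly all actives have a fitted effect of over 25% in size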
Summary of the method: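 Each compound was tested at 15 concentrations on MDA-kb2 cells in the presence of 3.0uM nilutamide. Viability was measured by CellTiter-Fluor fluorescence after a 16 hr incubation at 37C in a CO2-free atmosphere.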

[2] = qHTS assay to identify small molecule agonists of the estrogen receptor beta (ER-beta) signaling pathway - cell viability counter screen (AID 1259380); note: nearly all actives have a fitted effect of over 30% in size
Summary of the method: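 Compounds dissolved in DMSO were pin-transferred onto ER-beta-UAS-bla HEK293T cells that had settled 6 hr, and exposure ran 16 hr at 37C. Following the reporter read, CellTiter-Glo luminescence after 30 min at room temperature indicated cytotoxicity.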

[3] = qHTS assay to identify small molecule antagonists of the estrogen receptor beta (ER-beta) signaling pathway - cell viability counter screen (AID 1259382);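 note: HEK293T cells carrying ER-beta-UAS-bla reporter stimulated with estradiol; series mostly up to about 92 µM; nearly all actives have a fitted effect of over 55% in size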
Summary of the method: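 CellTiter-Glo ATP luminescence measured after the LiveBLAzer read in the same wells; ER-beta-UAS-bla HEK293T cells, 16 hr compound treatment with 1nM 17-beta-estradiol agonist at 37C, 5% CO2.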

[4] = target: Estrogen receptor (Homo sapiens) (UniProt P03372); assay: qHTS assay to identify small molecule agonists of the estrogen receptor alpha (ER-alpha) signaling pathway in the presence of an antagonist (AID 1259383; calls by dose curve; note: top concentration of the series differs between compounds; nearly all actives have a fitted effect of over 15% in size)
Summary of the method: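 Luminescent ERE-luciferase reporter, VM7Luc4E2 cells (endogenous ER-alpha); 10.0nM ICI-182,780 final; 15-point compound titration; 22hr at 37C; ONE-Glo, 30min RT.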

[5] = qHTS assay to identify small molecule agonists or antagonists of the thyroid stimulating hormone receptor (TSHR) signaling pathway - wild type cell line counter screen (AID 1259384; calls by dose curve)
Summary of the method: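 Wild-type Hek293 cells, 800/well, 18 h at 37C, then compound with Ro20-1724 for 30 min RT. cAMP by HTRF (cAMP-d2/anti-cAMP cryptate), 1 h RT, fluorescence read. 15 concentrations, triplicates.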

[6] = qHTS assay to identify small molecule agonists of the estrogen receptor alpha (ER-alpha) signaling pathway in the presence of an antagonist - cell viability counter screen (AID 1259386);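 note: cells exposed to compounds for 22 h at 37 °C before the viability read; nearly all actives have a fitted effect of over 30% in size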; note: potency is the fitted concentration of half-maximal effect; for activity change, negative = cytotoxicity: series mostly up to about 92 µM
Summary of the method: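 Using estrogen-depleted VM7Luc4E2 cells, the 15-concentration compound series was applied together with 10.0nM ICI-182,780 and incubated 22hr at 37C/5% CO2. Cell viability was then scored by CellTiter-Fluor.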

[7] = target: Progesterone receptor (Homo sapiens) (UniProt P06401); assay: qHTS assay to identify small molecule antagonists of the progesterone receptor (PR) signaling pathway (AID 1346795; active = well fitted inhibition curve with a large enough effect in the signal ratio in the repeat runs, not every such curve was filed as active; the % refers to the signal ratio)
Summary of the method: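 Antagonist mode with agonist R5020 at 1 nM final and 16 hr incubation at 37C. Reporter was beta-lactamase driven by UAS in HEK293T (PR-UAS-bla), 2% charcoal-stripped serum; signal from LiveBLAzer FRET substrate, 2 hr at room temperature.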

[8] = qHTS assay to identify small molecule antagonists of the progesterone receptor (PR) signaling pathway - cell viability counter screen (AID 1346798); note: series mostly up to about 92 µM; nearly all actives have a fitted effect of over 50% in size
Summary of the method: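 Cytotoxicity read as CellTiter-Glo luminescence (30 min, room temperature) in the same wells as the beta-lactamase readout. HEK293T PR-UAS-bla cells in charcoal-stripped 2% FBS received compound and R5020, then 16 h at 37C, 5% CO2.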

[9] = qHTS assay to identify small molecule agonists of the progesterone receptor (PR) signaling pathway - cell viability counter screen (AID 1346799; calls by dose curve; note: nearly all actives have a fitted effect of over 45% in size)
Summary of the method: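 Cytotoxicity measured by CellTiter-Glo luminescence (30 min, RT) in the same wells as the PR beta-lactamase agonist read. Those HEK293T cells had 16 h compound treatment at 37 C in 2% charcoal-stripped FBS medium.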

[10] = qHTS assay to identify small molecule antagonists of the TGF-beta/Smad signaling pathway - cell viability counter screen (AID 1346824); note: nearly all actives have a fitted effect of over 50% in size
Summary of the method: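 SBE-bla HEK 293T cells, incubated overnight, then compound plus 0.25 ng/mL TGF-beta1 (stock added) for 5 hr at 37 C. Viability was read in the same wells by CellTiter-Glo luminescence after 30 min at room temperature.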

[11] = qHTS assay to identify small molecule agonists of the TGF-beta/Smad signaling pathway - cell viability counter screen (AID 1346829); note: top concentration of the series differs between compounds; nearly all actives have a fitted effect of over 45% in size
Summary of the method: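 Tox21 qHTS format: SBE-bla HEK 293T cells treated with DMSO-dissolved compounds for 5 hr; CellTiter-Glo luminescence after 30 min at room temperature.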

[12] = target: Thyrotropin-releasing hormone receptor (Homo sapiens) (UniProt P34981); assay: qHTS assay to identify small molecule antagonists of the thyrotropin-releasing hormone receptor (TRHR) signaling pathway (AID 1346877; active = well fitted inhibition curve with a large enough effect in the repeat runs, not every such curve was filed as active; note: series mostly up to about 51 µM)
Summary of the method: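 Calcium signal in dye-loaded TRHR/HEK293 cells; compounds added 5 min before TRH (1 nM final); fluorescence monitored 3 min at 1 s steps.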

[13] = target: Thyrotropin-releasing hormone receptor (Homo sapiens) (UniProt P34981); assay: qHTS assay to identify small molecule agonists of the thyrotropin-releasing hormone receptor (TRHR) signaling pathway (AID 1346891; calls by dose curve; note: series mostly up to about 58 µM)
Summary of the method: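 Agonist-mode intracellular calcium readout: kinetic fluorescence over 3 min at 1 s intervals after compound addition to TRHR-HEK293 cells (18 h seeded, 2 h dye-loaded at 37 C). Fifteen concentrations, triplicates.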

[14] = Human pregnane X receptor (PXR) small molecule agonists, qHTS cell viability counter screen (AID 1346977); note: nearly all actives have a fitted effect of over 50% in size
Summary of the method: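 Same-well viability read: CellTiter-Fluor added after 23 hr compound exposure, fluorescence measured 1 hr later. Cells were PXR-Luc HepG2 seeded at 2,000/well in 5% charcoal-stripped FBS medium, rested 5 hr before dosing at 37 C.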

[15] = qHTS assay to identify small molecule agonists of the TGF-beta/Smad signaling pathway (AID 1346859; active = well fitted activation curve with a large enough effect in the signal ratio in the repeat runs, not every such curve was filed as active; the % refers to the signal ratio; note: series mostly up to about 77 µM)
Summary of the method: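 Fluorescence (ex 405 nm; em 460 and 530 nm) was read 2 h after LiveBLAzer FRET substrate at RT. The preceding compound treatment of overnight-plated SBE-bla HEK293T cells lasted 5 h at 37 C.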

[16] = target: Thyrotropin receptor (Homo sapiens) (UniProt P16473); assay: qHTS assay to identify small molecule antagonists of the thyroid stimulating hormone receptor (TSHR) signaling pathway (AID 1259385; calls by dose curve; note: nearly all actives have a fitted effect of over 20% in size)
Summary of the method: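 TSHR-HEK293 cells (800/well) plated 18 h, then compounds with Ro20-1724 and TSH at 1.5 ng/mL final, 30 min at room temperature. cAMP quantified by HTRF (cAMP-d2/anti-cAMP-cryptate, 1 h); 15 concentrations in triplicate.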

[17] = target: Progesterone receptor (Homo sapiens) (UniProt P06401); assay: qHTS assay to identify small molecule agonists of the progesterone receptor (PR) signaling pathway (AID 1346784; calls by dose curve; note: nearly all actives have a fitted effect of over 30% in size; note: potency is the fitted concentration of half-maximal effect)
Summary of the method: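 Agonist qHTS: compounds pinned onto 3,000 PR-UAS-bla HEK 293T cells per well in charcoal-stripped serum medium, 16hr at 37C, then beta-lactamase activity measured by LiveBLAzer FRET fluorescence after 2 hours at room temperature.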

[18] = target: Androgen receptor (Homo sapiens) (UniProt P10275); assay: qHTS assay to identify small molecule agonists of the androgen receptor (AR) signaling pathway in the presence of an antagonist (AID 1259381; calls by dose curve; note: nearly all actives have a fitted effect of over 15% in size)
Summary of the method: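 Plated MDA-kb2 cells (3,000/well) were pre-incubated 5hr, given nilutamide (3.0uM final) or buffer, then dosed with compounds in DMSO at 15 concentrations. Luciferase activity was quantified by luminescence after 16hr at 37C.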
% is set by controls: 0 for no effect and ±100 for the full control effect.

Estrogen receptor (Homo sapiens), sequence (P03372 whole entry, looked up): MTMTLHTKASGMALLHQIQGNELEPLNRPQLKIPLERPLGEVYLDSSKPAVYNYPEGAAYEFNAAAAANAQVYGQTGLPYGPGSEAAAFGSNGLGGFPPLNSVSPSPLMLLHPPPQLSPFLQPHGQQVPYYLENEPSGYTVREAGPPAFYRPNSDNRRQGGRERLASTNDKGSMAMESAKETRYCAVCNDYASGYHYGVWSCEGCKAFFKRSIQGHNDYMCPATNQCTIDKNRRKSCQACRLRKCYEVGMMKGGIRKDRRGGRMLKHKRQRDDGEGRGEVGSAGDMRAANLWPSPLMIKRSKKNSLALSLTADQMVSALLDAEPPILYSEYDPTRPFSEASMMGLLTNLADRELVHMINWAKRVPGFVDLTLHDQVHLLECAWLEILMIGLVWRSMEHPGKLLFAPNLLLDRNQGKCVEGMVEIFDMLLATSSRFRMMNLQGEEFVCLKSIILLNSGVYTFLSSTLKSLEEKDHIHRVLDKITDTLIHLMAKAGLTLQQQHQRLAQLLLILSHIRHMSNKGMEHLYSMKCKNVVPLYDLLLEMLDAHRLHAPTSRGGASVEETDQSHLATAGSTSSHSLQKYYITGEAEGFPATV
Thyrotropin-releasing hormone receptor (Homo sapiens), sequence (P34981 whole entry, looked up): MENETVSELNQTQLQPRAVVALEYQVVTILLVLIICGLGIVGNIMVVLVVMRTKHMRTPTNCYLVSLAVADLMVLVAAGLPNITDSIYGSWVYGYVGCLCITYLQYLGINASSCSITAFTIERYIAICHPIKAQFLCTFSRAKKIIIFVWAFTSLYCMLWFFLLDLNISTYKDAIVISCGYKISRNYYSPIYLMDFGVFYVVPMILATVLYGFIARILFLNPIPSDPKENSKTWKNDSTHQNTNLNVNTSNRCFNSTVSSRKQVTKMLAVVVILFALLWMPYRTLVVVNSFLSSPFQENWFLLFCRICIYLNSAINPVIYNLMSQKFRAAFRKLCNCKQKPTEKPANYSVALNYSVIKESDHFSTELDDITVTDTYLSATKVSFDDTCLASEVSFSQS
Progesterone receptor (Homo sapiens), sequence (P06401 whole entry, looked up): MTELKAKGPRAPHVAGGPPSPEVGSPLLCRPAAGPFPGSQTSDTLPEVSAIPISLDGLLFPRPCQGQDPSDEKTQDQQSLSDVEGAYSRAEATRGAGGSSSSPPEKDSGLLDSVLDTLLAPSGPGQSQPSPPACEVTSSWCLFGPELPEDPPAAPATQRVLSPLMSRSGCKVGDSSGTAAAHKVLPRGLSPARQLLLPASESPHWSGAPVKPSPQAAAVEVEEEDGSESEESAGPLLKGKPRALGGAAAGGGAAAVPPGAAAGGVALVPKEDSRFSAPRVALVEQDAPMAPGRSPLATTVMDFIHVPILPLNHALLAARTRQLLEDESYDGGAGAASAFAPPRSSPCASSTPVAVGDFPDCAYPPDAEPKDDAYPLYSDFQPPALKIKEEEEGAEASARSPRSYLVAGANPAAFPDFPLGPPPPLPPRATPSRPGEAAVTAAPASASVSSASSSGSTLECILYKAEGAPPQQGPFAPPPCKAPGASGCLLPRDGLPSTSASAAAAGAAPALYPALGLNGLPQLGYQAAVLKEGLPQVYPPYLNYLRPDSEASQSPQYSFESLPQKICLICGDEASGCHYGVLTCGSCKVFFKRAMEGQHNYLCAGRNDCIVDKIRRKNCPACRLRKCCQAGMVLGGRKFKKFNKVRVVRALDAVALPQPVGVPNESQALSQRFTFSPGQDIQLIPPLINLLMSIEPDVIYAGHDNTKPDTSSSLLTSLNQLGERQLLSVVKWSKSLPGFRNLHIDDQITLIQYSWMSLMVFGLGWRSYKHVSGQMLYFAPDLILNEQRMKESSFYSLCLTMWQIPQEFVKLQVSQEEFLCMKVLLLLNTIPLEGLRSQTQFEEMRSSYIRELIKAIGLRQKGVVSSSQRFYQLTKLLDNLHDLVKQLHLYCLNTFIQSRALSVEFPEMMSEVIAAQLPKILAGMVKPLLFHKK
Thyrotropin receptor (Homo sapiens), sequence (P16473 whole entry, looked up): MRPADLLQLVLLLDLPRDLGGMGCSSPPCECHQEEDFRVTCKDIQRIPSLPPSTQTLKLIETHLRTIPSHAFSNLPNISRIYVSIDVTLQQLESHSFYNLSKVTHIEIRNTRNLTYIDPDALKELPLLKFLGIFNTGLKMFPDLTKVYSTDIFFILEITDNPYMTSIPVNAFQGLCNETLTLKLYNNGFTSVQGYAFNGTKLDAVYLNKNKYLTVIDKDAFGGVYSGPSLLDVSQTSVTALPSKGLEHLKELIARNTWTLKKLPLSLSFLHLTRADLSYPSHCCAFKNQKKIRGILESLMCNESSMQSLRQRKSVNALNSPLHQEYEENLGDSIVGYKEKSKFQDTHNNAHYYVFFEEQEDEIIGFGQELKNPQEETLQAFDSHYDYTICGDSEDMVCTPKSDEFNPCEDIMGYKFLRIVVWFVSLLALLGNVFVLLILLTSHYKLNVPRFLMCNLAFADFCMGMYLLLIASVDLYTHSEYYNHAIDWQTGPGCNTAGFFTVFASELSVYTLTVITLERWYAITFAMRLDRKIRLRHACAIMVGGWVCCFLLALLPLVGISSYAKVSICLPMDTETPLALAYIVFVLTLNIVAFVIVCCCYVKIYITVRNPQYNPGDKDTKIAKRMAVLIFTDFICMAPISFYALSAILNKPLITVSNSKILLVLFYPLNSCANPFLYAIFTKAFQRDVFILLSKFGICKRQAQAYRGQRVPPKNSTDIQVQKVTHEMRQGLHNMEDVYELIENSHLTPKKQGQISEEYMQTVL
Androgen receptor (Homo sapiens), sequence (P10275 whole entry, looked up): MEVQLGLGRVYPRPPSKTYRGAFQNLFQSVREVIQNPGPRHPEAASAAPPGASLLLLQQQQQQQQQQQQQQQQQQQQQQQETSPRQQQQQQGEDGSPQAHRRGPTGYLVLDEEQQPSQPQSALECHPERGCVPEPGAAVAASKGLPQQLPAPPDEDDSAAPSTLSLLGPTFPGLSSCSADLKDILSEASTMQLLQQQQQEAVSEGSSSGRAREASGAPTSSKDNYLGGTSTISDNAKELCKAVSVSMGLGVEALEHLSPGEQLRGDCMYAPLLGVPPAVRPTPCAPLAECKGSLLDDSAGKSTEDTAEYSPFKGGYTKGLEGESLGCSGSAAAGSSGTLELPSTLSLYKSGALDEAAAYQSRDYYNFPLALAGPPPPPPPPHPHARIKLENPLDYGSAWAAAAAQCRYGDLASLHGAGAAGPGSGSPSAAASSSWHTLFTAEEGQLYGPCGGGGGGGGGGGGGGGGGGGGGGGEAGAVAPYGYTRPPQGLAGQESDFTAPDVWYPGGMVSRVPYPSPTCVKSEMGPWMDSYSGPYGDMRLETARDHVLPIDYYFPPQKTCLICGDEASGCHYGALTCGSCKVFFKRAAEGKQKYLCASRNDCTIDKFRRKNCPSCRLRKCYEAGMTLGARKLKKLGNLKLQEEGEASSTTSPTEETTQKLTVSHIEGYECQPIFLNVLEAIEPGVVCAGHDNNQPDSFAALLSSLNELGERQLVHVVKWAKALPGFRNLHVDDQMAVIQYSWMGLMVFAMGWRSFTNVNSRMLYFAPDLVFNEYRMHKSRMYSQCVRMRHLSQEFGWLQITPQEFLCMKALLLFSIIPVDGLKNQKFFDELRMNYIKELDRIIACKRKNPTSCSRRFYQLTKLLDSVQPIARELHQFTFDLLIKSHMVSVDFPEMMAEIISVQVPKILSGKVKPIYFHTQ

CN(C)CCN(C)CCN(C)C
inactive: Potency [1] | Potency [2] | outcome [3] | outcome [4] | outcome [5] | Potency [6] | Potency [7] | Potency [8] | Potency [9] | outcome [10] | outcome [11] | outcome [12] | Potency [13] | Potency [14]

Nc1ccn([C@@H]2O[C@H](CO)[C@@H](O)C2O)c(=O)n1 (stereo not given in full)
inactive: Potency [1] | Potency [2] | outcome [3] | outcome [4] | Potency [6] | Potency [7] | Potency [8] | Potency [9] | outcome [10] | outcome [11] | outcome [15] | outcome [12] | Potency [13] | Potency [14]

Cc1cc(C)c(N=Nc2c(O)c(S(=O)(=O)O)cc3cc(S(=O)(=O)O)ccc23)cc1C
inactive: activity change, negative = cytotoxicity [1] -11.3% [at 8.39 µM] | activity change, negative = cytotoxicity [2] -5.12% [at 8.39 µM] | activity change, negative = cytotoxicity [3] 8.89% [at 8.39 µM] | activation [4] -2.23% [at 8.39 µM] | cAMP activity change [5] 2.77% [at 8.39 µM] | activity change, negative = inhibition [16] -1.06% [at 8.39 µM] | activity change, negative = inhibition [7] 2.15% [at 8.39 µM] | activity change, negative = cytotoxicity [8] 1.98% [at 8.39 µM] | activity change, negative = cytotoxicity [9] 0% [at 8.39 µM] | activity change, negative = cytotoxicity [11] -4.86% [at 6.97 µM] | activation [15] 0.0984% [at 6.97 µM] | activity change, negative = cytotoxicity [14] -25% [at 8.39 µM]

NC(CCC(=O)O)C(=O)O (stereo not given)
inactive: Potency [1] | Potency [2] | outcome [3] | outcome [4] | outcome [5] | outcome [16] | Potency [6] | Potency [17] | Potency [7] | Potency [8] | Potency [9] | outcome [10] | outcome [11] | outcome [15] | Potency [13]

CN1[C@@H]2CC[C@H]1CC(OC(=O)C(O)c1ccccc1)C2 (stereo not given in full)
inactive: Potency [1] | Potency [2] | outcome [3] | outcome [4] | outcome [5] | Potency [6] | Potency [7] | Potency [8] | Potency [9] | outcome [10] | outcome [11] | outcome [15] | outcome [12] | Potency [13] | Potency [14]

O=C(O)c1cc(C(=O)O)cc(C(=O)O)c1
inactive: Potency [1] | Potency [2] | outcome [3] | outcome [4] | outcome [5] | outcome [16] | Potency [6] | Potency [17] | Potency [7] | Potency [8] | Potency [9] | outcome [10] | outcome [11] | outcome [15] | Potency [13] | Potency [14]

C[N+]1(C)[C@@H]2CC(OC(=O)[C@H](CO)c3ccccc3)C[C@H]1[C@@H]1O[C@@H]12 (stereo not given in full)
inactive: Potency [1] | Potency [2] | outcome [3] | outcome [4] | outcome [5] | outcome [16] | Potency [6] | Potency [17] | Potency [7] | Potency [8] | Potency [9] | outcome [10] | outcome [11] | outcome [15] | outcome [12] | Potency [13] | Potency [14]

CC/C=C\CCOC(C)OCC (stereo not given)
inactive: Potency [1] | Potency [2] | outcome [3] | outcome [4] | outcome [5] | outcome [16] | Potency [6] | Potency [7] | Potency [8] | Potency [9] | outcome [10] | outcome [11] | outcome [15] | outcome [12] | Potency [13] | Potency [14]

C[N+]1(C)CCCC(OC(=O)C(O)(c2ccccc2)c2ccccc2)C1 (stereo not given)
inactive: Potency [1] | Potency [2] | outcome [3] | outcome [4] | Potency [6] | Potency [7] | Potency [9] | outcome [10] | outcome [11] | outcome [15] | Potency [14]
active: Potency [17] 15 µM

CC1=NN(c2cccc(S(=O)(=O)O)c2)C(=O)C1
inactive: Potency [1] | Potency [2] | Potency [18] | outcome [4] | outcome [5] | outcome [16] | Potency [6] | Potency [7] | outcome [11] | outcome [15] | outcome [12] | Potency [13] | Potency [14]

CNCC(O)c1ccc(O)c(O)c1 (stereo not given)
inactive: Potency [1] | Potency [2] | outcome [3] | outcome [4] | outcome [16] | Potency [17] | Potency [7] | Potency [9] | outcome [10] | outcome [11] | outcome [15] | outcome [12] | Potency [13] | Potency [14]
active: Potency [6] 29.8 µM

CO[Si](C)(OC)c1ccccc1
inactive: Potency [1] | Potency [2] | outcome [3] | outcome [4] | outcome [5] | outcome [16] | Potency [6] | Potency [7] | Potency [8] | Potency [9] | outcome [10] | outcome [11] | outcome [15] | outcome [12] | Potency [14]

CC(=O)c1cnccn1
inactive: Potency [1] | Potency [2] | outcome [3] | outcome [4] | outcome [5] | outcome [16] | Potency [6] | Potency [17] | Potency [7] | Potency [8] | Potency [9] | outcome [11] | outcome [15] | outcome [12] | Potency [13] | Potency [14]

CC(=O)Oc1cccc(C)c1
inactive: Potency [1] | Potency [2] | outcome [3] | outcome [4] | outcome [5] | outcome [16] | Potency [6] | Potency [7] | Potency [8] | Potency [9] | outcome [11] | outcome [15] | outcome [12]

O=C(O)CCCC[P+](c1ccccc1)(c1ccccc1)c1ccccc1
inactive: Potency [1] | Potency [2] | outcome [3] | outcome [4] | outcome [5] | outcome [16] | Potency [6] | Potency [7] | Potency [8] | Potency [9] | outcome [10] | outcome [11] | outcome [15] | Potency [14]

CCCCN1C=CN(C)C1
active: Potency [17] 2.46 µM
inactive: activity change, negative = cytotoxicity [1] 0.886% [at 19 µM] | activity change, negative = cytotoxicity [2] 2.46% [at 19 µM] | activity change, negative = cytotoxicity [3] -4.66% [at 19 µM] | activation [4] 0.706% [at 19 µM] | cAMP activity change [5] -4.22% [at 18.9 µM] | activity change, negative = inhibition [16] 1.39% [at 19 µM] | activity change, negative = cytotoxicity [6] 0.508% [at 19 µM] | activity change, negative = inhibition [7] 3.82% [at 18.9 µM] | activity change, negative = cytotoxicity [8] -2.54% [at 18.9 µM] | viability change, negative = cytotoxic [10] -11.6% [at 15.8 µM] | activity change, negative = cytotoxicity [11] -1.56% [at 15.8 µM] | activation [15] 4.63% [at 15.8 µM] | activity change, negative = cytotoxicity [14] -1.91% [at 19 µM]

CC(=O)C1CCCCC1=O (stereo not given)
inactive: Potency [1] | Potency [2] | outcome [3] | outcome [4] | outcome [5] | outcome [16] | Potency [6] | Potency [17] | Potency [7] | outcome [10] | outcome [11] | outcome [15] | Potency [13] | Potency [14]
